PubChem BioAssay (EPA / NIEHS)
Active and inactive are the calls of the source. How the source made its calls: active means hit-call score of the fitted dose curve at least 0.9, where 1 is the maximum; inactive means score below 0.9.

Key:
Details in all cases: mRNA level, 48 h; actives raise or lower the signal
[1] = read-out: growth arrest and DNA damage 45 (GADD45A), GADD45A (gene 1647); test: LTEA_HepaRG_GADD45A: Life Technologies and Expression Analysis (LTEA) Assay for growth arrest and DNA damage 45 (GADD45A) using HepaRG (AID 2283458)
Procedure, shortened: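 Differentiated HepaRG cells exposed 48 h in serum-free induction medium to 8 concentrations, top 100 uM in half-log steps, 0.5% DMSO. GADD45A mRNA quantified by qRT-PCR, normalized to ACTB, GAPDH and POLR2A; bidirectional fit versus DMSO.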

[2] = read-out: Forkhead box O3 (FOXO3), FOXO3 (gene 2309); test: LTEA_HepaRG_FOXO3: Life Technologies and Expression Analysis (LTEA) Assay for Forkhead box O3 (FOXO3) using HepaRG (AID 2283459)
Procedure, shortened: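 Differentiated human HepaRG cells in serum-free induction medium were exposed in duplicate for 48 h to eight half-log concentrations up to 100 uM in 0.5% DMSO. FOXO3 mRNA was quantified by qRT-PCR, normalized to ACTB, GAPDH and POLR2A, with bidirectional fitting versus DMSO.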

[3] = read-out: ABC Transporter (ABCB1), ABCB1 (gene 5243); test: LTEA_HepaRG_ABCB1: Life Technologies and Expression Analysis (LTEA) Assay for ABC Transporter (ABCB1) using HepaRG (AID 2283460)
Procedure, shortened: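 Differentiated human HepaRG cells, plated 48 h then switched to serum-free induction medium, were exposed in duplicate to eight half-log concentrations up to 100 uM in 0.5% DMSO for 48 h. ABCB1 mRNA was measured by TaqMan qRT-PCR, normalized to ACTB/GAPDH/POLR2A.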

[4] = read-out: growth arrest and DNA damage 45 (GADD45B), GADD45B (gene 4616); test: LTEA_HepaRG_GADD45B: Life Technologies and Expression Analysis (LTEA) Assay for growth arrest and DNA damage 45 (GADD45B) using HepaRG (AID 2283461)
Procedure, shortened: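 Values are bidirectional concentration-response fits against 0.5% DMSO controls. Underlying data: qRT-PCR mRNA levels in human HepaRG liver cells treated 48 h in serum-free induction medium, eight concentrations topping at 100 uM.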

[5] = read-out: ABC Transporter (ABCC3), ABCC3 (gene 8714); test: LTEA_HepaRG_ABCC3: Life Technologies and Expression Analysis (LTEA) Assay for ABC Transporter (ABCC3) using HepaRG (AID 2283462)
Procedure, shortened: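 Differentiated HepaRG liver cells receive test chemicals at eight concentrations (max 100 uM) for 48 h. Expression of ABCC3 is quantified by qRT-PCR against ACTB, GAPDH and POLR2A, and activity is fitted in both directions against the DMSO control.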

[6] = read-out: ABC Transporter (ABCB11), ABCB11 (gene 8647); test: LTEA_HepaRG_ABCB11: Life Technologies and Expression Analysis (LTEA) Assay for ABC Transporter (ABCB11) using HepaRG (AID 2283463)
Procedure, shortened: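 Differentiated human HepaRG cells were exposed for 48 h in serum-free induction medium to eight half-log concentrations up to 100 uM in 0.5% DMSO. ABCB11 mRNA was quantified by qRT-PCR, normalized to ACTB, GAPDH and POLR2A, and fitted bidirectionally versus DMSO.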

[7] = read-out: ABC Transporter (ABCC2), ABCC2 (gene 1244); test: LTEA_HepaRG_ABCC2: Life Technologies and Expression Analysis (LTEA) Assay for ABC Transporter (ABCC2) using HepaRG (AID 2283464)
Procedure, shortened: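 Gene expression of ABCC2 was determined by qRT-PCR in HepaRG cells exposed 48 h to chemicals (highest 100 uM, half-log dilutions). Activity was fitted in both directions relative to 0.5% DMSO vehicle.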

[8] = read-out: Broad substrate specificity ATP-binding cassette transporter ABCG2 (Homo sapiens) (UniProt Q9UNQ0); test: LTEA_HepaRG_ABCG2: Life Technologies and Expression Analysis (LTEA) Assay for ABC Transporter (ABCG2) using HepaRG (AID 2283465)
Procedure, shortened: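 Differentiated HepaRG cells in serum-free induction medium were exposed for 48 h, in duplicate, to eight half-log concentrations up to 100 uM in 0.5% DMSO. ABCG2 mRNA was measured by TaqMan qRT-PCR, normalized to ACTB, GAPDH and POLR2A, and fitted bidirectionally versus DMSO.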

[9] = read-out: ATP-citrate lyase (ACLY), ACLY (gene 47); test: LTEA_HepaRG_ACLY: Life Technologies and Expression Analysis (LTEA) Assay for ATP-citrate lyase (ACLY) using HepaRG (AID 2283466)
Procedure, shortened: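 Differentiated human HepaRG cells in serum-free induction medium exposed 48 h, in duplicate, to eight half-log concentrations from 100 uM top in 0.5% DMSO; ACLY mRNA measured by qRT-PCR, normalized to ACTB, GAPDH, POLR2A, fitted bidirectionally versus DMSO.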

[10] = read-out: Peroxisomal acyl-coenzyme A oxidase 1 (ACOX1) gene, ACOX1 (gene 51); test: LTEA_HepaRG_ACOX1: Life Technologies and Expression Analysis (LTEA) Assay for Peroxisomal acyl-coenzyme A oxidase 1 (ACOX1) gene using HepaRG (AID 2283467)
Procedure, shortened: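 Differentiated human HepaRG cells were exposed in duplicate for 48 h in serum-free induction medium to eight half-log concentrations up to 100 uM in 0.5% DMSO. ACOX1 mRNA was then quantified by TaqMan qRT-PCR, normalized to ACTB, GAPDH and POLR2A.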

[11] = read-out: Bcl-2 (BAD) gene, BAD (gene 572); test: LTEA_HepaRG_BAD: Life Technologies and Expression Analysis (LTEA) Assay for Bcl-2 (BAD) gene using HepaRG (AID 2283469)
Procedure, shortened: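 Differentiated human HepaRG cells in serum-free induction medium were exposed in duplicate for 48 h to eight concentrations (top 100 uM, half-log steps, 0.5% DMSO). BAD mRNA was quantified by qRT-PCR normalised to ACTB, GAPDH and POLR2A, with bidirectional fitting versus DMSO.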

[12] = read-out: adenosine kinase (ADK) gene, ADK (gene 132); test: LTEA_HepaRG_ADK: Life Technologies and Expression Analysis (LTEA) Assay for adenosine kinase (ADK) gene using HepaRG (AID 2283471)
Procedure, shortened: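 HepaRG (human liver), 48 h chemical exposure, 8-pt half-log series, top 100 uM, 0.5% DMSO vehicle. Readout: ADK mRNA by qRT-PCR vs housekeeping genes; bidirectional curve fit relative to DMSO baseline.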

[13] = read-out: Alpha-fetoprotein (AFP) gene, AFP (gene 174); test: LTEA_HepaRG_AFP: Life Technologies and Expression Analysis (LTEA) Assay for Alpha-fetoprotein (AFP) gene using HepaRG (AID 2283472)
Procedure, shortened: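 Differentiated human HepaRG cells exposed 48 h in serum-free induction medium, 8-point half-log series from 100 uM in 0.5% DMSO, duplicate. AFP mRNA by qRT-PCR, normalized to ACTB, GAPDH, POLR2A; bidirectional fit vs DMSO.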

BCL2L11 (gene 10018) = test: LTEA_HepaRG_BCL2L11: Life Technologies and Expression Analysis (LTEA) Assay for Bcl-2 (BCL2L11) gene using HepaRG (AID 2283473)
Procedure, shortened: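 Cells were plated, cultured 48 h, switched to serum-free induction medium, then dosed in duplicate for 48 h at eight half-log concentrations up to 100 uM. Lysates underwent RNA isolation and TaqMan qRT-PCR; gain or loss versus DMSO was fitted.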

[14] = read-out: Apolipoprotein A-V (APOA5) gene, APOA5 (gene 116519); test: LTEA_HepaRG_APOA5: Life Technologies and Expression Analysis (LTEA) Assay for Apolipoprotein A-V (APOA5) gene using HepaRG (AID 2283474)
Procedure, shortened: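 Human liver HepaRG cells are treated 48 h with test chemicals (100 uM top, half-log dilutions, 0.5% DMSO). APOA5 mRNA induction or loss is measured by qRT-PCR relative to vehicle.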

[15] = read-out: Apoptosis regulator Bcl-2 (Homo sapiens) (UniProt P10415); test: LTEA_HepaRG_BCL2: Life Technologies and Expression Analysis (LTEA) Assay for Bcl-2 gene using HepaRG (AID 2283475)
Procedure, shortened: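 Differentiated human HepaRG cells in serum-free induction medium exposed 48 h, in duplicate, to 8-point half-log series from 100 uM in 0.5% DMSO. BCL2 mRNA by qRT-PCR (TaqMan/Fluidigm), normalized to ACTB, GAPDH, POLR2A; bidirectional fit against DMSO.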

[16] = read-out: Bcl-2 (BID) gene, BID (gene 637); test: LTEA_HepaRG_BID: Life Technologies and Expression Analysis (LTEA) Assay for Bcl-2 (BID) gene using HepaRG (AID 2283476)
Procedure, shortened: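 Gene expression by qRT-PCR in HepaRG cells after 48 h exposure, duplicate wells, eight half-log concentrations topping at 100 uM in 0.5% DMSO. Normalized to ACTB, GAPDH, POLR2A; bidirectional fitting relative to DMSO.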

Caspase-3 (Homo sapiens) = Caspase-3 (Homo sapiens) (UniProt P42574); test: LTEA_HepaRG_CASP3: Life Technologies and Expression Analysis (LTEA) Assay for cysteine-aspartic acid protease (CASP3) using HepaRG (AID 2283477)
Caspase-3 (Homo sapiens), sequence (P42574 whole entry, looked up): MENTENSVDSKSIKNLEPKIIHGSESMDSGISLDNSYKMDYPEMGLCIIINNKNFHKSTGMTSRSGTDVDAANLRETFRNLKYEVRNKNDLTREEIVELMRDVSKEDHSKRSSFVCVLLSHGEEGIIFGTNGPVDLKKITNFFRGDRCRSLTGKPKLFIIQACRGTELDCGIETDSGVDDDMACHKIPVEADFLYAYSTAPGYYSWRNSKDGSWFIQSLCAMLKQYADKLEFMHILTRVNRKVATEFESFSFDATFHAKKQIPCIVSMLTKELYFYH
Procedure, shortened: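 In HepaRG liver cells dosed for 48 h at up to 100 uM (eight-point, duplicate), CASP3 expression changes are scored by qRT-PCR. Activity is fitted in both directions with 0.5% DMSO as baseline.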

[17] = read-out: Bcl-2 (BAX) gene, BAX (gene 581); test: LTEA_HepaRG_BAX: Life Technologies and Expression Analysis (LTEA) Assay for Bcl-2 (BAX) gene using HepaRG (AID 2283470)
Procedure, shortened: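 Differentiated HepaRG cells exposed 48 h in serum-free induction medium, eight half-log concentrations from 100 uM, in duplicate, 0.5% DMSO vehicle. BAX mRNA by TaqMan qRT-PCR, normalised to ACTB, GAPDH and POLR2A.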

Broad substrate specificity ATP-binding cassette transporter ABCG2 (Homo sapiens), sequence (Q9UNQ0 whole entry, looked up): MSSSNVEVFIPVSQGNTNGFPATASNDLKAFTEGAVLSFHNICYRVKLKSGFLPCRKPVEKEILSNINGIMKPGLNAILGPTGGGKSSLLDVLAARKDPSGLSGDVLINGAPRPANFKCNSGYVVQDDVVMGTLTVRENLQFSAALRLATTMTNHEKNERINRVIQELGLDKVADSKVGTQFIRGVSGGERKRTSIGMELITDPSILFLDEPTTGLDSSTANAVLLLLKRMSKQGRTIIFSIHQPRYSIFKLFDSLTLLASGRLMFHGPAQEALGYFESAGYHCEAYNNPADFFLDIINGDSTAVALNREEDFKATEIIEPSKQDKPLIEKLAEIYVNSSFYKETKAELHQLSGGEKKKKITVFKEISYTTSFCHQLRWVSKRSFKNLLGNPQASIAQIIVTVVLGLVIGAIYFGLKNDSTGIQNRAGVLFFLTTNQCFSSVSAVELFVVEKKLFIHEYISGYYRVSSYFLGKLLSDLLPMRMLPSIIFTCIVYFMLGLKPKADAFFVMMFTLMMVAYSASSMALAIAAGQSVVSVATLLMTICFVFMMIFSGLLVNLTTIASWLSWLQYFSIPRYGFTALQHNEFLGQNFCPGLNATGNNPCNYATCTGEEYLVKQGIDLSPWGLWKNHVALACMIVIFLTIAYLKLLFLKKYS
Apoptosis regulator Bcl-2 (Homo sapiens), sequence (P10415 whole entry, looked up): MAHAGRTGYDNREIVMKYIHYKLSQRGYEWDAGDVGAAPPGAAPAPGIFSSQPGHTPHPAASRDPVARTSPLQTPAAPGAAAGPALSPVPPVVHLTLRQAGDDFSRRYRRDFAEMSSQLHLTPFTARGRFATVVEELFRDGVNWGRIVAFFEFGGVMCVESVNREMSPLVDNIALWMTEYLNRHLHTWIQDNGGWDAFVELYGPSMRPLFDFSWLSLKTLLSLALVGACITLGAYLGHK

SMILES: CCOCCOCCO
- outcome [1]: inactive
- outcome [2]: inactive
- outcome [3]: inactive
- outcome [4]: inactive
- outcome [5]: inactive
- outcome [6]: inactive
- outcome [7]: inactive
- outcome [8]: inactive
- outcome [9]: inactive
- outcome [10]: inactive
- outcome [11]: inactive
- outcome [12]: inactive
- outcome [13]: inactive
- outcome (BCL2L11 (gene 10018)): inactive
- outcome [14]: inactive
- outcome [15]: inactive
- outcome [16]: inactive
- outcome (Caspase-3 (Homo sapiens)): inactive

SMILES: Cc1occc(=O)c1O
- outcome [1]: inactive
- outcome [2]: inactive
- outcome [3]: inactive
- outcome [4]: inactive
- outcome [5]: inactive
- outcome [6]: inactive
- outcome [7]: inactive
- outcome [8]: inactive
- outcome [9]: inactive
- outcome [10]: inactive
- outcome [11]: inactive
- outcome [17]: inactive
- outcome [12]: inactive
- outcome [13]: inactive
- outcome (BCL2L11 (gene 10018)): inactive
- outcome [16]: inactive
- outcome (Caspase-3 (Homo sapiens)): inactive

SMILES: CN(C)CCCN1c2ccccc2Sc2ccc(Cl)cc21
- outcome [1]: inactive
- outcome [2]: inactive
- outcome [3]: inactive
- AC50 [4]: 89.7 µM (active)
- outcome [5]: inactive
- AC50 [6]: 24.7 µM (active)
- AC50 [7]: 89.6 µM (active)
- outcome [8]: inactive
- outcome [9]: inactive
- outcome [11]: inactive
- AC50 [12]: 90.5 µM (active)
- AC50 [13]: 26.6 µM (active)
- AC50 (BCL2L11 (gene 10018)): 72.8 µM (active)
- AC50 [14]: 85.8 µM (active)
- outcome [16]: inactive
- outcome (Caspase-3 (Homo sapiens)): inactive

SMILES: Cc1c(C)c2c(c(C)c1O)CCC(C)(COc1ccc(CC3SC(=O)NC3=O)cc1)O2 (stereo not drawn)
- AC50 [1]: 0.262 µM (active)
- AC50 [2]: 88.4 µM (active)
- outcome [3]: inactive
- AC50 [4]: 37.7 µM (active)
- outcome [5]: inactive
- AC50 [6]: 15.8 µM (active)
- AC50 [7]: 93.7 µM (active)
- outcome [8]: inactive
- outcome [9]: inactive
- AC50 [10]: 97.6 µM (active)
- outcome [11]: inactive
- AC50 [17]: 29.6 µM (active)
- outcome [12]: inactive
- AC50 [13]: 25 µM (active)
- AC50 (BCL2L11 (gene 10018)): 90.1 µM (active)
- outcome [16]: inactive
- outcome (Caspase-3 (Homo sapiens)): inactive
